Screening results deposited in PubChem by Sanford-Burnham Center for Chemical Genomics.
SENP7 block = SENP7 protease inhibition | Q9BQF6 | recombinant SENP7, Z-RLRGG-aminoluciferin luminescence, 40 min | inhibition, % at 5 µM | 330,000 compounds, 1.5% hits | AID 434973;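 active = inhibition above about 50% at the single test dose, limit read from the data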;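 also: plate controls were DMSO with enzyme for no effect and no enzyme buffer wells for full effect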
SENP8 block-1 = blocks the human protease SENP8; Q96LD8; purified SENP8, Z-RLRGG-aminoluciferin cleavage, luminescence; inhibition, % at 10 µM; 330,000 compounds, 1.2% hits; AID 2540; in the data active = inhibition above about 50%
SENP6 inh = inhibitors of human SENP6 protease | Q9GZR1 | Recombinant SENP6 catalytic domain, aminoluciferin luminescence | inhibition, % at 10 µM | 330,000 compounds, 1.8% hits | AID 2599;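 active = inhibition above about 50% at the single tested dose, limit read from the data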;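 also: plate controls were DMSO wells with enzyme for no effect and DMSO wells lacking enzyme for full effect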
Target sequence (Q9GZR1 628-1112 limits assumed): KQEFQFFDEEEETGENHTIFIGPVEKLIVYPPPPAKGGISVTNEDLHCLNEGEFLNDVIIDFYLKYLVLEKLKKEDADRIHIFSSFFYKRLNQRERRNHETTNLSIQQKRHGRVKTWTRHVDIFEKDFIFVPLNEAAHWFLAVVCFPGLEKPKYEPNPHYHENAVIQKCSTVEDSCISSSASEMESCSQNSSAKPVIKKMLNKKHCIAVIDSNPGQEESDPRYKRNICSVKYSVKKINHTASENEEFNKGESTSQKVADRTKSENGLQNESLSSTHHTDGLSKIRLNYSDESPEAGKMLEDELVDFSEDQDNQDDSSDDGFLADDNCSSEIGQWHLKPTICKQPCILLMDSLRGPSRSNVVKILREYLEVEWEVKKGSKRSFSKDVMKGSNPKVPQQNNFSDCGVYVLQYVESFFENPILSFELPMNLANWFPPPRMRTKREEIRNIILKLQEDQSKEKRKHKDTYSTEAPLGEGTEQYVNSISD
SENP8 block-2 = blocks human SENP8 cleavage of Nedd8 substrate | 360,000 compounds, 0.64% hits | inhibition, % at 20 µM | Q96LD8 | recombinant SENP8, Nedd8 substrate fluorescence; in the data active = inhibition mostly above about 40%, no sharp cut-off; inactive = mostly below about 27%
PPC-1+TRAIL kill = compounds killing PPC-1 cancer cells with TRAIL present (potentiator screen, no TRAIL-free arm). PPC-1 cells + TRAIL, ATPLite viability luminescence. cell killing (% activity), % at 4 µM or 5 µM. 220,000 compounds, 0.41% hits;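 active = cell killing above 50% in the first pass at 4 µM, then a duplicate retest at 5 µM averaging 50% or more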;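 also: plate controls were cells with TRAIL plus DMSO for no effect and medium-only wells lacking cells for full effect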
TRAIL sens C8 = sensitizes caspase-8 expressing cells to TRAIL. NB7+C8 cells + TRAIL, ATPlite viability luminescence. inhibition (viability loss, TRAIL sensitization), % at 10 µM. 360,000 compounds, 1% hits. AID 624354;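 active = compounds causing at least 50% loss of cell viability in the single-dose screen, relative to plate controls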
Starred values were filed as active, the others as inactive; x = no result given. Shown are actives, neighbours in structure and some others; about 3% of the full set was active somewhere.

SMILES	SENP7 block	SENP8 block-1	SENP6 inh	SENP8 block-2	PPC-1+TRAIL kill	TRAIL sens C8
Cc1ccc2oc(Nc3nc(-c4ccccc4)cc(=O)[nH]3)nc2c1	-3	3	5	x	12	x
O=C(c1ccncc1)N1CCN(c2cc(-c3ccccc3)nc3cc(-c4cccc(Cl)c4)nn23)CC1	x	x	x	-404	x	70*
Cc1ccc(OCCC(=O)OCC(=O)NC(=O)c2ccccc2)cc1	3	4	-1	6	x	-15
CN1C(=O)[C@H]2[C@@H](c3ccc(C(F)(F)F)cc3)N[C@]3(CCCN(Cc4ccc(Br)cc4)C3=O)[C@H]2C1=O	x	x	x	-14	x	11
O=C(Nc1ccc(N2CCCC2)cc1)c1ccc(Br)o1	7	5	11	8	-2	3
O=S1(=O)[C@H]2C[C@@H]3CC[C@]2(CN1Cc1cccc(F)c1)O3	-6	1	-15	10	21	5
N=C1/C(=C/c2ccc(-c3cccc(C(=O)O)c3)o2)C(=O)N=C2SC(CC(=O)N3CCOCC3)=NN12	0	7	6	9	x	-5
Cc1cc(-c2ccccc2)nc(N/N=C/c2ccc(O)cc2O)n1	-24	-18	-18	4	x	19
Cc1cc(C(=O)Nc2ccc(Cl)cc2)c(C)n1Cc1cccs1	-9	8	23	-12	46	43
Cc1cc(C)c(NC(=O)c2ccc3c(c2)C(=O)N(Cc2cccnc2)C3=O)c(C)c1	-5	-7	-9	9	x	-22
COc1ccc(Cn2c(SCc3ccccc3C)nc3cc(OC)c(OC)cc3c2=N)cc1	3	-5	3	-1	8	86*
COc1ccc([N+](=O)[O-])cc1NC(=O)c1csc(C)c1	-22	-23	-17	17	x	-1
O=C1/C(=C\c2ccc(Cl)c(Cl)c2)CN(C(=O)CCN2CCOCC2)C/C1=C/c1ccc(Cl)c(Cl)c1	x	x	x	16	x	93*
Cn1c(-c2sc3ccccc3c2Cl)n[nH]c1=S	1	-2	-9	-80	3	6
CCCCC[n+]1ccn(C2=C([O-])c3ccccc3C(=O)/C2=N\S(=O)(=O)c2ccccc2)c1	18	22	25	67*	24	45
COc1ccc(C(C(=O)NC2CCCC2)N(Cc2cccnc2)C(=O)c2snc(C(N)=O)c2N)cc1 (centres undefined)	6	5	1	-312	x	4
COc1cccc(-n2c(SCC(=O)N3CCc4ccccc43)nnc2-c2c[nH]c3ccccc23)c1	11	-6	4	14	6	59*
Nc1[nH]n2c(=O)cc(-c3ccccc3)nc2c1N=Nc1ccc(S(N)(=O)=O)cc1	8	5	17	60*	6	11
Cc1cccc(NC(=O)CCC2CCN(C(=O)C3CC=CCC3)CC2)c1 (centres undefined)	10	-7	-9	-5	x	-28
CCOc1cc(S(=O)(=O)n2nc(C)cc2C)ccc1Br	-5	-4	-22	3	3	-4
C[C@H](NC(=O)c1ncn2c1c(=O)[nH]c1ccc(Br)cc12)c1ccccc1	x	x	x	-181	x	91*
COc1ccc(C(=O)C2CCCN(S(=O)(=O)c3ccccc3F)C2)c(C)c1 (centres undefined)	10	-12	1	4	x	-15
CCC(=O)N1CCCC(C)(C(=O)Nc2ccc3oc(CC)nc3c2)C1 (centres undefined)	x	x	x	14	x	-10
CN1C(=O)CCS(=O)(=O)C1c1ccc(Cl)c(Cl)c1 (centres undefined)	x	x	x	16	x	1
O=c1c(O)cccc2cc(O)c(O)c(O)c12	-3	6	-52	60*	2	26
SMILES	SENP7 block	SENP8 block-1	SENP6 inh	SENP8 block-2	PPC-1+TRAIL kill	TRAIL sens C8
COc1ccc(N2CCN(C(=O)COC(=O)COc3ccc(C#N)cc3)CC2)cc1	-1	-5	-9	6	x	7
COc1ccc(NC(=O)CSc2nc3[nH]ncc3c(=O)n2-c2ccccc2OC)cc1OC	-13	-3	0	24	71*	-16
O=C(NCc1ccc(F)cc1)c1cc(C2CCCN(C(=O)CCCc3ccccc3)C2)on1 (centres undefined)	x	x	x	9	x	-12
O=C1c2cccc(Sc3ccccc3)c2C(=O)c2c(Sc3ccccc3)cccc21	-1	12	10	52*	12	2
CCCCn1nnnc1C1(C)CCC(=O)N1Cc1cccc(F)c1 (centres undefined)	x	x	x	17	x	-14
O=C(Nc1ccc(NC(=O)c2cccs2)cc1)c1cccs1	26	-15	-22	1	x	12
CC(C)c1ccc(NC(=O)CSc2ncccc2C(=O)Oc2cccc([N+](=O)[O-])c2)cc1	9	-7	-31	21	28	67*
COc1cccc(/C=C/C(=O)NNC(=O)c2ccco2)c1OC	5	-2	0	-43	x	63*
CC(C)(C)c1ccc(C(=O)Nc2cccc(C(=O)N3CCOCC3)c2)cc1	4	-6	10	9	x	63*
CCC(=O)OCCCCCCOc1ccc(C(=O)O)cc1	-4	1	0	20	18	-5
CCC(C)(C)NC(=O)C(c1ccc(C)cc1)N(Cc1ccco1)C(=O)CCC(=O)Nc1nccs1 (centres undefined)	-15	-1	8	12	25	-19
Cc1ccc(S(=O)(=O)N2CCOCC2)cc1NC(=O)CNC(C)c1ccccc1 (centres undefined)	2	-12	-8	2	x	-13
Cc1nn(-c2ccccc2)c2c1C(c1ccccc1)C(C#N)=C(N)O2 (centres undefined)	52*	4	46	2	14	-11
COc1ccccc1N(CC(=O)N/N=C/c1c(O)ccc2ccccc12)S(C)(=O)=O	4	-4	-4	-33	36	52*
Cc1cccnc1NC(=O)CSc1ccc2c(c1)OCCO2	1	-4	-4	-1	x	3
CC(OC(=O)CNC(=O)C1CCCCC1)C(=O)NCc1ccccc1 (centres undefined)	-1	-11	-27	-8	x	-14
CCN1CCc2nc(NC(=O)c3ccccc3)sc2C1	5	0	14	-230	49	50*
c1ccc2c(c1)nnn1c3ccccc3nc21	96*	86*	96*	x	7	x
O=C(Nc1nc2c(Cl)cccc2s1)c1ccc(Br)o1	2	-2	-2	-155	43	4
C=CCOc1c(Br)cc(/C=C2/C(=O)ON=C2C)cc1OC	1	-3	8	32*	x	-26
NC(Cc1ccc(C(F)(F)F)cc1)c1csc(NC(=O)Nc2ccccc2Cc2ccccc2)n1 (centres undefined)	x	x	x	24	x	79*
COc1ccccc1NC(CC(=O)c1ccccc1)C(=O)OCC(=O)c1ccc(Br)cc1 (centres undefined)	-3	-8	3	14	14	63*
CCOC(=O)c1ccc(NC(=O)c2nc(S(=O)(=O)Cc3ccccc3)ncc2Cl)cc1	7	-6	-11	14	x	78*
CCCCC[C@@H](C)N1C[C@H](COCc2ccccc2)Oc2cc(N3CCC[C@@H]3CO)ccc2S1(=O)=O	x	x	x	15	x	15
Cc1ccn2cc(C(=O)Nc3ccc4c(c3)OCCO4)nc2c1	6	5	-3	-3	43	62*
NC(CCc1ccccc1)c1csc(NC(=O)Nc2ccccc2Oc2ccccc2)n1 (centres undefined)	x	x	x	23	x	87*
COCCCn1c(=O)c2sccc2n(Cc2ccc(C)cc2)c1=O	-12	-12	-30	10	x	-1
Cc1cc(-c2ccc(F)cc2)n2ncc(-c3ccccc3)c2n1	x	x	x	15	x	64*
COC(=O)/C=C1\SC(N)=NC1=O	2	14	-6	-1	7	-5
